# Measurements taken from PubChem BioAssay (EPA / NIEHS).
# Several values for one entry are separate records, joined by “and”; a condition that tells them apart may be missing. Equal values may be shown once. Where a structure was tested more than once in an assay, its records may differ in their call. Activity calls are given as the source filed them. The calls were made as follows: active = hit-call score of the fitted dose curve at least 0.9, where 1 is the maximum; inactive = score below 0.9.
# Tests used:
# [1] = APR_HepG2_NuclearSize_72hr: Apredica 72-hour HepG2 Assay for Nuclear Size (AID 2282925); conditions: high-content imaging, actives raise or lower the signal
# Outline: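 Nuclear size was read by high-content imaging of Hoechst 33342 stain after formaldehyde fixation. Compounds ran 72 h on HepG2 at 0.39 to 200 uM, with final DMSO 0.5% v/v. Curves fitted both directions relative to DMSO control.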
# [2] = ATG_CRE_CIS: Attagene CIS-FACTORIAL HepG2 Assay for human cAMP Responsive Element (CRE) binding protein 3 (AID 2282926); conditions: HepG2 CRE cis-reporter, Attagene multiplexed mRNA; actives raise or lower the signal
# Outline: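 Endogenous transcription factor activity read via CRE-regulated reporter transcripts in transfected HepG2 cells. After 24 h exposure, RNA was reverse-transcribed, amplified, fluorescently labelled and sized by capillary electrophoresis; gain or loss fitted against DMSO.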
# [3] = target: CCAAT/enhancer-binding protein beta (Homo sapiens) (UniProt P17676); experiment: ATG_C_EBP_CIS: Attagene CIS-FACTORIAL HepG2 Assay for human CCAAT/Enhancer Binding Protein (C/EBP) beta (AID 2282927); conditions: HepG2 Attagene cis-factorial transcription factor reporter; actives raise or lower the signal
# Outline: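 Endogenous transcription factor activity in human liver HepG2 cells is inferred from induction of a CEBPB-linked reporter mRNA. Exposure lasts 24 h; activity is fitted in both directions relative to DMSO.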
# [4] = ATG_CMV_CIS: Attagene CIS-FACTORIAL HepG2 Assay for human CMV (Internal Marker) (AID 2282928); conditions: HepG2 CMV promoter reporter, transcription factor profiling; actives raise or lower the signal;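 also: endpoint acts as a background internal control marker rather than a target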
# Outline: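 Readout: fluorescent reporter cDNA fragments separated by capillary electrophoresis after RT-PCR and HpaI cut. Cells: HepG2 carrying transfected cis-promoter reporter constructs, dosed 24 h. Endpoint serves as background internal-marker control, fit bidirectionally versus DMSO.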
# [5] = ATG_DR4_LXR_CIS: Attagene CIS-FACTORIAL HepG2 Assay for human Liver X Receptor (LXR), DR4 submotif (AID 2282929); conditions: HepG2 Attagene DR4 cis-reporter, mRNA transcription; actives raise or lower the signal
# Outline: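 Fluorescence intensity of labelled reporter cDNA fragments, separated by capillary electrophoresis, gives the signal. HepG2 cells bearing cis-regulated reporter constructs were treated 24 h; activity fitted bidirectionally relative to DMSO negative control.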
# [6] = target: Aryl hydrocarbon receptor (Homo sapiens) (UniProt P35869); experiment: ATG_Ahr_CIS: Attagene CIS-FACTORIAL HepG2 Assay for human Aryl Hydrocarbon Receptor (Ahr) (AID 2282930); conditions: HepG2 AhR cis-factorial reporter transcription; actives raise or lower the signal
# Outline: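 Transient MRTU transfection of HepG2 → 24 h compound exposure → total RNA, oligo(dT) RT → PCR, 6-FAM extension, HpaI cut → CE fluorescence. DMSO = baseline; bidirectional curve fit.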
# [7] = ATG_AP_1_CIS: Attagene CIS-FACTORIAL HepG2 Assay for human Activator Protein 1 (AP-1) (AID 2282931); conditions: HepG2 Attagene cis-factorial AP-1 reporter mRNA; actives raise or lower the signal
# Outline: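 Multiplexed HepG2 reporter assay, 24 h dosing. mRNA induction detected by RT-PCR plus capillary electrophoresis. Activity fitted in both directions against DMSO.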
# [8] = ATG_AP_2_CIS: Attagene CIS-FACTORIAL HepG2 Assay for human Activator Protein 2 (AP-2) (AID 2282932); conditions: HepG2 AP-2 cis-reporter, Attagene transcription factor profiling; actives raise or lower the signal
# Outline: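 Transiently transfected HepG2 cells are exposed to chemical for 24 h. Reporter transcripts are then measured as fluorescence following RT-PCR and capillary separation, and gain- or loss-of-signal is fitted relative to DMSO.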
# [9] = ATG_BRE_CIS: Attagene CIS-FACTORIAL HepG2 Assay for human Bone Morphogenetic Protein (BMP) Response Element (BRE) (AID 2282933); conditions: HepG2 BMP response element reporter, Attagene transcription factor profiling; actives raise or lower the signal
# Outline: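 HepG2 cells transiently transfected with multiplexed cis-element reporter units were dosed with chemical for 24 h. Reporter mRNA was measured by RT-PCR with fluorescent labelling, HpaI digestion and capillary electrophoresis; bidirectional fitting relative to DMSO.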
# [10] = target: Retinoic acid receptor alpha (Homo sapiens) (UniProt P10276); experiment: ATG_DR5_RAR_CIS: Attagene CIS-FACTORIAL HepG2 Assay for human Retinoic Acid Receptor Alpha (RARE), DR5 submotif (AID 2282934); conditions: HepG2 Attagene cis-factorial RARE DR5 reporter, mRNA; actives raise or lower the signal;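 as to AC50: reporter responds to endogenous RAR alpha beta and gamma in HepG2 not RARA alone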
# Outline: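 Transient MRTU transfection of HepG2; 24 h compound treatment; TriZol RNA, oligo(dT) RT, PCR, FAM labelling, capillary electrophoresis. Bidirectional fit vs DMSO. Endogenous TF activity at DR5 RARE.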
# [11] = target: Transcription factor E2F1 (Homo sapiens) (UniProt Q01094); experiment: ATG_E2F_CIS: Attagene CIS-FACTORIAL HepG2 Assay for human E2F Transcription Factor 1 (AID 2282935); conditions: HepG2 Attagene cis-reporter, E2F reporter RNA transcripts; actives raise or lower the signal
# Outline: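 Fluorescent RT-PCR products, digested with HpaI for 2 h at 37 C, are separated by capillary electrophoresis. Source RNA comes from transfected HepG2 cultures treated for 24 h.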
# [12] = ATG_E_Box_CIS: Attagene CIS-FACTORIAL HepG2 Assay for human Enhancer Box (E-box) (AID 2282936); conditions: HepG2 E-box cis-reporter transcription, actives raise or lower the signal
# Outline: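 Fluorescent reporter fragments separated by capillary electrophoresis gave the signal; mRNA came from HepG2 cells transfected with cis-element reporters and treated 24 h. Curves fitted bidirectionally relative to DMSO controls.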
# [13] = ATG_M_61_CIS: Attagene CIS-FACTORIAL HepG2 Assay for M61 Transcription Factor (Internal Marker) (AID 2282937); conditions: HepG2 Attagene CIS-FACTORIAL M61 internal marker reporter; actives raise or lower the signal
# Outline: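 Endogenous transcription factor activity in HepG2 is read through transiently transfected cis-element reporter units. After 24 h dosing, RNA undergoes reverse transcription, PCR and primer extension with 6-FAM before capillary electrophoresis; DMSO-referenced bidirectional fit.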
# [14] = ATG_EGR_CIS: Attagene CIS-FACTORIAL HepG2 Assay for human Early Growth Response 1 (EGR1) (AID 2282938); conditions: HepG2 Attagene CIS-FACTORIAL EGR reporter mRNA; actives raise or lower the signal
# Outline: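 Activity is taken as induction or loss of reporter mRNA versus DMSO, fitted bidirectionally. Transcripts from cis-regulated reporter units in transiently transfected HepG2 were measured after 24 h by RT-PCR with capillary electrophoresis.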
# [15] = ATG_M_19_CIS: Attagene CIS-FACTORIAL HepG2 Assay for M19 Transcription Factor (Internal Marker) (AID 2282939); conditions: HepG2 Attagene CIS-FACTORIAL M19 internal marker reporter; actives raise or lower the signal
# Outline: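 HepG2 cells transiently transfected with cis-regulated multiple reporter transcription units were dosed for 24 h; reporter mRNA was quantified by RT-PCR, 6-FAM primer-extension labelling, HpaI digestion and capillary electrophoresis, with bidirectional fitting against DMSO baseline.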
# [16] = ATG_ERE_CIS: Attagene CIS-FACTORIAL HepG2 Assay for Estrogen Response Element (ERE) (AID 2282940); conditions: HepG2 ERE cis-reporter, Attagene RNA transcript; actives raise or lower the signal
# Outline: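 HepG2 cells transiently transfected with cis-promoter-driven multiplexed reporter transcription units report endogenous TF activity. After 24 h compound exposure, reporter mRNA is quantified by RT-PCR with capillary electrophoresis fluorescence; bidirectional fitting versus DMSO baseline.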
# [17] = ATG_Ets_CIS: Attagene CIS-FACTORIAL HepG2 Assay for human Erythroblast Transformation Specific (ETS) (AID 2282941); conditions: HepG2 ETS cis-reporter transcription, actives raise or lower the signal
# Outline: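 RT-PCR/capillary electrophoresis fluorescence read-out of reporter mRNA; HepG2 transient multi-reporter transfection; 24 h compound exposure; gain or loss of signal fitted bidirectionally relative to DMSO.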
# [18] = target: Hepatocyte nuclear factor 3-beta (Homo sapiens) (UniProt Q9Y261); experiment: ATG_FoxA2_CIS: Attagene CIS-FACTORIAL HepG2 Assay for human Forkhead box A2 (FOXA2) (AID 2282942); conditions: HepG2 cis-reporter transcription factor activity, 24 h; actives raise or lower the signal
# Outline: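 Reporter transcript induction is measured by fluorescence after capillary electrophoresis of RT-PCR products from HepG2 cells exposed 24 h. Cis-regulated reporter units report endogenous factor activity; curves fitted both directions against DMSO.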
# [19] = ATG_FoxO_CIS: Attagene CIS-FACTORIAL HepG2 Assay for human Forkhead box O (FoxO) (AID 2282943); conditions: HepG2 Attagene cis-reporter, FoxO element, mRNA; actives raise or lower the signal
# Outline: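 HepG2, transient MRTU transfection (cis element, endogenous TFs). Dose 24 h. TriZol RNA → oligo(dT) RT → PCR → 6-FAM primer extension → HpaI cut → CE. Gain/loss vs DMSO.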
# [20] = ATG_GATA_CIS: Attagene CIS-FACTORIAL HepG2 Assay for human GATA Binding Protein (AID 2282944); conditions: HepG2 GATA cis-element reporter, Attagene multiplex mRNA; actives raise or lower the signal
# Outline: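 HepG2 cells transiently transfected with multiplexed cis-element reporter units reflecting endogenous transcription factor activity; reporter mRNA measured after 24 h dosing by RT-PCR, 6-FAM labeling, HpaI digestion and capillary electrophoresis. Bidirectional fitting versus DMSO baseline.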
# CCAAT/enhancer-binding protein beta (Homo sapiens), sequence (P17676 whole entry, looked up): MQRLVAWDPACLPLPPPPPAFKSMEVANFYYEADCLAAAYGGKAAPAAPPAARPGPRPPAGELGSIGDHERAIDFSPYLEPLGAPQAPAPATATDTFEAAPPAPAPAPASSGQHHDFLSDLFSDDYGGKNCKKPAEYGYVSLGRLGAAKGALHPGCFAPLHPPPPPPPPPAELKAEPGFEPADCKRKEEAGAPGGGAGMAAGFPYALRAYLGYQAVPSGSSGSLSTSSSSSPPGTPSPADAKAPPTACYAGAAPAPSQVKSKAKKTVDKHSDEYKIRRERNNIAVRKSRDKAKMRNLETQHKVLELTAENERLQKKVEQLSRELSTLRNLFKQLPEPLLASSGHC
# Hepatocyte nuclear factor 3-beta (Homo sapiens), sequence (Q9Y261 whole entry, looked up): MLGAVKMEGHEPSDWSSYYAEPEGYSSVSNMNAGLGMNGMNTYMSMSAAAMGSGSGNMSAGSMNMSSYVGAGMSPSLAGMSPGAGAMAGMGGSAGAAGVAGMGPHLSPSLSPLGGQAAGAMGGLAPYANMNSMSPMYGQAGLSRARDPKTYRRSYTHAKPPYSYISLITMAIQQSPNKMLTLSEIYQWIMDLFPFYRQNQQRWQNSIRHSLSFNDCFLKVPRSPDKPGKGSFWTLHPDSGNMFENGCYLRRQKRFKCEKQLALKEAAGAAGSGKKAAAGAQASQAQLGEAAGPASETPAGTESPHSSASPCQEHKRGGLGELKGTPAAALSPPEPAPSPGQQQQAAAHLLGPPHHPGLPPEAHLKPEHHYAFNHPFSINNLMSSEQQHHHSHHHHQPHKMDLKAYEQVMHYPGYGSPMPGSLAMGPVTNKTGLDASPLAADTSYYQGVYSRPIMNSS
# Retinoic acid receptor alpha (Homo sapiens), sequence (P10276 whole entry, looked up): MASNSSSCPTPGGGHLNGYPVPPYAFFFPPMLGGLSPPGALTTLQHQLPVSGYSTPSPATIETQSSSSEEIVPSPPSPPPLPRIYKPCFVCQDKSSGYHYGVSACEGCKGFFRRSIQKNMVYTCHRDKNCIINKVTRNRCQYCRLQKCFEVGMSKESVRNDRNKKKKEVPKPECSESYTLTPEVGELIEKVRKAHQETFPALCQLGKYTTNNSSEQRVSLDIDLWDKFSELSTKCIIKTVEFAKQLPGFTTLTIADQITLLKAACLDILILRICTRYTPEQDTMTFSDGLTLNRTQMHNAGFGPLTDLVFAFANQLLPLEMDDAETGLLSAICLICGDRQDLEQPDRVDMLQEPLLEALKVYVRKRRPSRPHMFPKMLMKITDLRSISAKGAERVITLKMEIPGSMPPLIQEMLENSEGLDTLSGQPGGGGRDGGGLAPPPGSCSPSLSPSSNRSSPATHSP
# Transcription factor E2F1 (Homo sapiens), sequence (Q01094 whole entry, looked up): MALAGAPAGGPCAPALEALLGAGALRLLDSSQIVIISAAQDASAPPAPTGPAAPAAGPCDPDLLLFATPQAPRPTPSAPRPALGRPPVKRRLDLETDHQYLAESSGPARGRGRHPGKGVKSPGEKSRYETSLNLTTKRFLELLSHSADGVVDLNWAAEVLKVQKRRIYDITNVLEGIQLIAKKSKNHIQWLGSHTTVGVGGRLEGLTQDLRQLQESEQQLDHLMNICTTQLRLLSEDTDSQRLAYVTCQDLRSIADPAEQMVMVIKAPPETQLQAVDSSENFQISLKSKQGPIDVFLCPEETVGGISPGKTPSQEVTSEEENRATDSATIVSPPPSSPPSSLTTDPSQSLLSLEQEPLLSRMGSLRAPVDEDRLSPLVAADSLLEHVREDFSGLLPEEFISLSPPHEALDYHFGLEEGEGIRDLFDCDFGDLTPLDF
# Aryl hydrocarbon receptor (Homo sapiens), sequence (P35869 whole entry, looked up): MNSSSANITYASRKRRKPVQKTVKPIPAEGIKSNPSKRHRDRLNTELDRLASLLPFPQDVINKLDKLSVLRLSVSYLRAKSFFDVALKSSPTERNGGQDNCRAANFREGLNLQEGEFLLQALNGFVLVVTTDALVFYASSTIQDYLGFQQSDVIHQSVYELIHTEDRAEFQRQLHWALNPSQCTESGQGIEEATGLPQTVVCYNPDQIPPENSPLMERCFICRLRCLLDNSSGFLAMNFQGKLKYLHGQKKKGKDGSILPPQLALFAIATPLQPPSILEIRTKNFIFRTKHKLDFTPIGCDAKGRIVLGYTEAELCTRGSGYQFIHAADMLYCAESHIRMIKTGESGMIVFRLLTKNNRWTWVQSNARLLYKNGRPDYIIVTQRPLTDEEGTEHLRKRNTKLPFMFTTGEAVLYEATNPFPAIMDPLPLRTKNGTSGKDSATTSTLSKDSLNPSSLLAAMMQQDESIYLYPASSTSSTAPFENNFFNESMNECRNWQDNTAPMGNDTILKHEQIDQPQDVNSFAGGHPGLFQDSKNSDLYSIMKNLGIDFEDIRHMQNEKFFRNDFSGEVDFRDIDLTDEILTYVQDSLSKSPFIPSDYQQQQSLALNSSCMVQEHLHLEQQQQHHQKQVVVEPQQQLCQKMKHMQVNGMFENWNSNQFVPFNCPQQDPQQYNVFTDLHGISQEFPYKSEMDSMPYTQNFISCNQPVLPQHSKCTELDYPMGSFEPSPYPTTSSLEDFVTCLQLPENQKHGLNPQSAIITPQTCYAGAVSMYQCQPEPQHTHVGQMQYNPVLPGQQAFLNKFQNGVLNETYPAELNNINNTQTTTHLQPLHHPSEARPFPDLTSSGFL
compound,measurement,setting,value
CCCCNC(=O)OCC#CI,outcome,[1],inactive
same,AC50,[2],29.7 µM (active)
same,outcome,[2],inactive
same,AC50,[3],25.3 µM (active)
same,outcome,[3],inactive
same,AC50,[4],67.7 µM (active)
same,outcome,[4],inactive
same,AC50,[5],180 µM (active)
same,outcome,[5],inactive
same,outcome,[6],inactive
same,AC50,[7],181 µM (active)
same,outcome,[7],inactive
same,AC50,[8],60.7 µM (active)
same,outcome,[8],inactive
same,AC50,[9],25.2 µM (active)
same,outcome,[9],inactive
same,AC50,[10],26.7 µM (active)
same,outcome,[10],inactive
same,outcome,[11],inactive
same,AC50,[12],145 µM (active)
same,outcome,[12],inactive
same,outcome,[13],inactive
same,AC50,[14],33.4 µM (active)
same,outcome,[14],inactive
same,outcome,[15],inactive
same,outcome,[16],inactive
same,AC50,[17],48.7 µM (active)
same,outcome,[17],inactive
same,AC50,[18],173 µM (active)
same,outcome,[18],inactive
same,AC50,[19],26.4 µM (active)
same,outcome,[19],inactive
same,AC50,[20],49.2 µM (active)
same,outcome,[20],inactive
C#CCOS(=O)OC1CCCCC1Oc1ccc(C(C)(C)C)cc1 (stereo unspecified),outcome,[1],inactive
same,AC50,[2],0.994 µM (active)
same,AC50,[3],0.658 µM (active)
same,outcome,[4],inactive
same,outcome,[5],inactive
same,outcome,[6],inactive
same,AC50,[7],1.55 µM (active)
same,outcome,[8],inactive
same,AC50,[9],1.16 µM (active)
same,outcome,[10],inactive
same,outcome,[11],inactive
same,outcome,[12],inactive
same,outcome,[13],inactive
same,AC50,[14],1.46 µM (active)
same,outcome,[15],inactive
same,outcome,[16],inactive
same,outcome,[17],inactive
same,outcome,[18],inactive
same,outcome,[19],inactive
same,outcome,[20],inactive
CCOC(=O)CC(SP(=S)(OC)OC)C(=O)OCC (stereo unspecified),outcome,[1],inactive
same,AC50,[2],26.6 µM (active)
same,outcome,[2],inactive
same,outcome,[3],inactive
same,outcome,[4],inactive
same,outcome,[5],inactive
same,outcome,[6],inactive
same,AC50,[7],41.2 µM (active)
same,outcome,[7],inactive
same,outcome,[8],inactive
same,AC50,[9],69.2 µM (active) and 28.1 µM (active)
same,outcome,[11],inactive
same,outcome,[12],inactive
same,outcome,[13],inactive
same,AC50,[14],100 µM (active)
same,outcome,[14],inactive
same,outcome,[15],inactive
same,AC50,[16],100 µM (active) and 27 µM (active)
same,outcome,[17],inactive
same,outcome,[18],inactive
same,outcome,[19],inactive
same,outcome,[20],inactive
N#CC(CCc1ccc(Cl)cc1)(Cn1cncn1)c1ccccc1 (stereo unspecified),outcome,[1],inactive
same,outcome,[2],inactive
same,outcome,[3],inactive
same,outcome,[4],inactive
same,outcome,[5],inactive
same,outcome,[6],inactive
same,AC50,[7],26.7 µM (active)
same,outcome,[8],inactive
same,outcome,[9],inactive
same,outcome,[10],inactive
same,outcome,[11],inactive
same,outcome,[12],inactive
same,outcome,[13],inactive
same,outcome,[14],inactive
same,outcome,[15],inactive
same,outcome,[16],inactive
same,outcome,[17],inactive
same,outcome,[18],inactive
same,outcome,[19],inactive
same,outcome,[20],inactive
COC(=O)c1ccccc1C(=O)OC,outcome,[1],inactive
same,outcome,[2],inactive
same,outcome,[3],inactive
same,outcome,[4],inactive
same,outcome,[5],inactive
same,outcome,[6],inactive
same,outcome,[7],inactive
same,outcome,[8],inactive
same,outcome,[9],inactive
same,outcome,[10],inactive
same,outcome,[11],inactive
same,outcome,[12],inactive
same,outcome,[13],inactive
same,outcome,[14],inactive
same,outcome,[15],inactive
same,outcome,[16],inactive
same,outcome,[17],inactive
same,outcome,[18],inactive
same,outcome,[19],inactive
same,outcome,[20],inactive
